The results in this text go back to PubChem BioAssay (Tox21).

The nature of assay [1]: A CellTox Green Cytotoxicity Assay to monitor cytotoxicity in HEK293 cells - 32 hour (AID 1224881). Note: nearly all actives have a fitted effect of over 40% in size. Note: potency is the fitted concentration of half-maximal effect. The essentials: (§1)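 Dead-cell fluorescence measured kinetically: asymmetric cyanine dye, HEK293, 600 cells/well, 5 h settle, 23 nL cpd/DMSO, 37 C, reads 0–40 h every 8 h.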
Assay [2] in a line: A CellTox Green Cytotoxicity Assay to monitor cytotoxicity in HepG2 cells - 0 hour (AID 1224882). Note: nearly all actives have a fitted effect of over 35% in size. A digest of the protocol: (§2)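 First, HepG2 cells (600/well) mixed with reagent were plated; second, after 5 h at 37 C they received compounds via pintool; third, fluorescence was measured at 0 h through 40 h at 8 h intervals.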
Assay [3] can be described thus: A CellTox Green Cytotoxicity Assay to monitor cytotoxicity in HepG2 cells - 32 hour (AID 1224883). Note: nearly all actives have a fitted effect of over 50% in size. Note: potency is the fitted concentration of half-maximal effect. A digest of the protocol:
as §2

A short description of assay [4]: qHTS RealTime-Glo MT Cell Viability Assay in HEK293 cells - 24 hour (AID 1224886). Note: top concentration of the series differs between compounds; nearly all actives have a fitted effect of over 50% in size. The essentials: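 Viability tracked continuously by luminescence as live cells reduce a prosubstrate for NanoLuc; HEK293 cells preincubated 5 h, compound-treated at 37 C, and read at 0, 8, 16, 24, 32 and 40 h.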
A short description of assay [5]: qHTS RealTime-Glo MT Cell Viability Assay in HEK293 cells - 8 hour (AID 1224887). Note: top concentration of the series differs between compounds; nearly all actives have a fitted effect of over 50% in size. The essentials:
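600 HEK293 cells per well, dispensed already mixed with RealTime-Glo MT reagents. Compound dosing came 5 h later. The same wells were read for luminescence at 0, 8, 16, 24, 32 and 40 h of exposure at 37 C.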
On the technique in general: qHTS replaces the single test concentration by a dilution series.

A short description of assay [6]: A CellTox Green Cytotoxicity Assay to monitor cytotoxicity in HEK293 cells - 16 hour (AID 1224888). Note: nearly all actives have a fitted effect of over 35% in size. Note: potency is the fitted concentration of half-maximal effect. A digest of the protocol: as §1
A short description of assay [7]: qHTS RealTime-Glo MT Cell Viability Assay in HepG2 cells - 0 hour (AID 1224889). Note: nearly all actives have a fitted effect of over 50% in size. A digest of the protocol: (§3)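 Viability was tracked continuously by NanoLuc luminescence from prosubstrate reduced by living HepG2 cells, at successive time points over 40 h of compound exposure. Cells with reagent were preincubated 5 h at 37 °C before compound addition.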
Assay [8] can be described thus: A CellTox Green Cytotoxicity Assay to monitor cytotoxicity in HepG2 cells - 8 hour (AID 1224890). Note: nearly all actives have a fitted effect of over 45% in size. A digest of the protocol:
as §2

The nature of assay [9]: qHTS assay to identify small molecule antagonists of the estrogen receptor alpha (ER-alpha) signaling pathway using the BG1 cell line in the presence of 0.1 nM 17-beta-estradiol - cell viability counter screen (AID 1259241). Note: nearly all actives have a fitted effect of over 40% in size. The essentials:
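VM7Luc4E2, 4,000 cells/well, phenol red-free medium + 10% charcoal-stripped FBS; 24 hr plating; cpd + 0.1 nM E2 final, 22 hr 37C/5% CO2; CellTiter-Fluor 30 min, fluorescence.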

Assay [10] is described as follows: qHTS assay to identify small molecule antagonists of the androgen receptor (AR) signaling pathway using the MDA cell line in the presence of 0.5 nM R1881 - cell viability counter screen (AID 1259242). Note: nearly all actives have a fitted effect of over 45% in size. A digest of the protocol:
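qHTS format. MDA-kb2 (MMTV-luc, AR/GR responsive) + cpd + 0.5 nM R1881 final, 16 hr 37C/0% CO2 → CellTiter-Fluor 30 min → fluorescence intensity.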

Assay [11] concerns the target Estrogen receptor (Homo sapiens) (UniProt P03372). Briefly: qHTS assay to identify small molecule antagonists of the estrogen receptor alpha (ER-alpha) signaling pathway using the BG1 cell line in the presence of 0.1 nM 17-beta-estradiol (AID 1259244). Note: nearly all actives have a fitted effect of over 50% in size. Note: potency is the fitted concentration of half-maximal effect. The essentials:
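Reporter is a stably transfected luciferase under four estrogen responsive elements in VM7Luc4E2 cells expressing native full-length ER-alpha; inhibition of 0.1 nM (final) 17beta-estradiol-driven signal over 22 h is read by luminescence.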

Assay [12] can be described thus: qHTS assay to identify small molecule HDAC inhibitors (AID 1259364). Note: potency is the fitted concentration of half-maximal effect.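 Note: wild-type HCT-116 cells with endogenous class I/II HDAC activity; nearly all actives have a fitted effect of over 45% in size.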 A digest of the protocol:
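Quantitative high-throughput format: overnight-seeded HCT-116 cells got compounds for 2 hr at 37C; HDAC-Glo I/II reagent added, 30 min RT, luminescence measured.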

Assay [13] is described as follows: qHTS assay to identify small molecule HDAC inhibitors - cell viability counter screen (AID 1259365). A digest of the protocol:
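Luminescence from CellTiter-Glo, developed 30min at room temperature, reports viability of wild-type HCT-116 cells treated 2hr with compounds at 37 C and 5% CO2 after overnight plating.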

Assay [14] in a line: qHTS assay to identify small molecule agonists of the sonic hedgehog signaling (Shh) pathway - cell viability counter screen (AID 1259366). Note: nearly all actives have a fitted effect of over 50% in size. The essentials: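 Cytotoxicity counter screen run in the same wells as the Shh reporter assay. NIH/3T3 cells carrying a Gli1 response element–driven luciferase were treated with DMSO-dissolved compounds for 24hr, and live-cell protease activity was measured with CellTiter-Fluor.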

Assay [15] can be described thus: qHTS assay to identify small molecule antagonists of the sonic hedgehog signaling (Shh) pathway - cell viability counter screen (AID 1259367). Note: nearly all actives have a fitted effect of over 55% in size. A digest of the protocol:
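Fluorescence read-out (CellTiter-Fluor, 1 hr at 37C) taken after 23 hr compound treatment of 3T3 Gli1-Luc cells stimulated with conditioned medium. Cells were seeded at 2,000 per well and pre-incubated 4 hr.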

Assay [16] in a line: qHTS assay to identify small molecule agonists of the sonic hedgehog signaling (Shh) pathway (AID 1259368; calls by dose curve;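 note: NIH/3T3-derived 3T3Gli1-Luc cells carrying a stable Gli1-driven firefly luciferase reporter; series mostly up to about 92 µM; nearly all actives have a fitted effect of over 15% in size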). A digest of the protocol: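 Quantitative high-throughput format using a Gli1-driven firefly luciferase reporter line derived from NIH/3T3 cells. After a 24 hr compound treatment at 37 C and 5% CO2, luminescence reported Gli1 response element activity.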
Assay [17] in a line: qHTS RealTime-Glo MT Cell Viability Assay in HepG2 cells - 16 hour (AID 1224885). Note: nearly all actives have a fitted effect of over 50% in size. A digest of the protocol:
as §3

Assay [18] can be described thus: qHTS assay to identify small molecule phospholipidosis (PLD) inducers (AID 1259344; active = well fitted curve in the direction sought with a large enough effect; an effect the other way counts as inactive or inconclusive). A digest of the protocol: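 Read-out is LipidTOX Red fluorescence (ex 595/em 615) imaged in HepG2 cells after 24 h compound exposure at 37 C, with Hoechst nuclear counterstain (ex 352/em 461) allowing per-cell normalisation.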
The nature of assay [19]: A CellTox Green Cytotoxicity Assay to monitor cytotoxicity in HEK293 cells - 8 hour (AID 1224884). Note: nearly all actives have a fitted effect of over 35% in size. The essentials:
as §1

Values without a mark were called inactive. Inconclusive results are not listed. Activity calls are given as the source filed them. Unless noted, calls come from the whole dose curve; as a rule, active = well fitted curve in the direction sought with a large enough effect in the repeat runs; inconclusive = weak or mixed curves; inactive = no such curve, though single readings can be large; an effect the other way counts as inactive or inconclusive.

Estrogen receptor (Homo sapiens), sequence (P03372 whole entry, looked up): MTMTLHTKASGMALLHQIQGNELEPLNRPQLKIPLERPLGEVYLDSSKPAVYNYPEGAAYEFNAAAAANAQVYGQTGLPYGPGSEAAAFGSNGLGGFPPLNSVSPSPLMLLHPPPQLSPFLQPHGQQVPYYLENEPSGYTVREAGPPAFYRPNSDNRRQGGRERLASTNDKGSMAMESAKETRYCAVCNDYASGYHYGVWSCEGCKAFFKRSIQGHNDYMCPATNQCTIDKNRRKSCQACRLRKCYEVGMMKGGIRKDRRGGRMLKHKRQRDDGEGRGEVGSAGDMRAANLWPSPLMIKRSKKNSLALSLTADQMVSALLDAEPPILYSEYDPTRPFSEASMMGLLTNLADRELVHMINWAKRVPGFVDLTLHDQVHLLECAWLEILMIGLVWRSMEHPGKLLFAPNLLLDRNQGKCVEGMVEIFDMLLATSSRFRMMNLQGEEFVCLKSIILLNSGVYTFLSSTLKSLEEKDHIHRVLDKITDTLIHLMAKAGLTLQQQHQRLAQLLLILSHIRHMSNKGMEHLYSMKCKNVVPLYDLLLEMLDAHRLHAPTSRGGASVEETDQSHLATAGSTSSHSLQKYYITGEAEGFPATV

As to `CCOc1ccc2[nH]cc(C(=O)NCc3ccccc3)c(=O)c2n1`, the Potency result in assay [1], in [2], in assay [3], in assay [4], in assay [5] and in assay [6] was “inactive” in each case. Besides, the Potency entry in assay [7], in [8], in assay [9], in assay [10], in assay [12] and in assay [14] was “inactive” throughout. In addition, in assay [15], the Potency entry is “inactive”. Besides, in assay [11], the Potency is 54.5 µM (active). The outcome in assay [13] and in assay [16] was inactive.

Turning to `CC(C(=O)O)c1ccc(-c2ccccc2)c(F)c1` (centres undefined), the Potency entry in assay [1], in assay [2], in assay [17], in assay [4], in assay [5] and in assay [6] was “inactive” in each case. The Potency entry in assay [7], in assay [9], in assay [10], in assay [11], in [18] and in [14] was “inactive” in each case. For the same compound, the Potency result in assay [15] is “inactive”. For the same compound, the Potency in [3] is 54.9 µM (active); in [12] it was 43.3 µM (active). Further, the outcome in assay [13] and in assay [16] was inactive.

`Cc1ccccn1`: the Potency entry in assay [1], in assay [2], in assay [19], in [17], in [4] and in [5] was “inactive” each time. Also, the Potency entry in assay [6], in [7], in [8], in assay [9], in [10] and in [18] was “inactive” each time. Moreover, the Potency entry in assay [12], in assay [14] and in assay [15] was “inactive” each time. For the same compound, the result in assay [16] was inactive.

`CC1(C)[C@H]2CC[C@]1(C)[C@H](O)C2`: the Potency result in [1], in assay [2], in assay [3], in assay [19], in [4] and in assay [7] was “inactive” throughout. Further, the Potency result in assay [8], in [9], in assay [10], in assay [18], in assay [12] and in assay [14] was “inactive” in each case. In addition, the Potency entry in [15] was “inactive”. Also, the call in [16] was inactive.

Regarding `C#CCOC(=O)[C@@H](C)Oc1ccc(Oc2ncc(Cl)cc2F)cc1`, the Potency result in assay [1], in assay [2], in [3], in [17], in assay [4] and in assay [6] was “inactive” throughout. The Potency entry in [7], in assay [9], in assay [10], in assay [11], in assay [14] and in assay [15] was “inactive” each time. Besides, the call in assay [16] was inactive.

Regarding `CC(C)(Oc1ccc(Cl)cc1)C(=O)OCCCOC(=O)C(C)(C)Oc1ccc(Cl)cc1`, the Potency entry in assay [1], in [2], in assay [3], in [19], in [6] and in [7] was “inactive” in each case. In addition, the Potency entry in assay [8], in assay [9], in [10], in [11], in assay [12] and in [14] was “inactive” throughout. Moreover, in assay [15], the Potency entry was “inactive”. The outcome in assay [13] and in [16] was inactive.

Turning to `CC(=O)/C(C)=C/C1C(C)=CCCC1(C)C` (centres undefined), the Potency was 17.4 µM (active) in assay [1] and 15.5 µM (active) in assay [6]. For the same compound, the Potency entry in assay [2], in assay [19], in assay [17], in assay [4], in assay [5] and in assay [7] was “inactive” in each case. For the same compound, the Potency entry in assay [8], in assay [9], in [10], in assay [11], in assay [12] and in assay [14] was “inactive” each time. For the same compound, the Potency result in assay [15] is “inactive”. For the same compound, the result in assay [13] and in assay [16] was inactive.

For the compound `CCCC(=O)OCC`, the Potency result in assay [1], in assay [2], in assay [19], in assay [17], in assay [4] and in [5] was “inactive” each time. Also, the Potency entry in assay [6], in assay [7], in assay [8], in [9], in [10] and in assay [11] was “inactive” in each case. Further, the Potency result in assay [14] and in assay [15] was “inactive” throughout. For the same compound, the result in [13] and in [16] was inactive.
